Screening results deposited in PubChem by National Center for Advancing Translational Sciences (NCATS).
In the library only some 2.9% were active in any assay of this set; here they are far more common.
Nrf2 activator: Nrf2 pathway activation. AREc32 ARE-luciferase reporter (MCF7-derived line), luminescence, 24 h. Potency, µM (top dose mostly 46.1 µM), inactives show at the highest dose activation, most hits filed as activators. 410,000 compounds, 0.31% hits. AID 624171; further: % of control where 0% means no effect; nearly all actives have a fitted effect of over 65% in size
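Reporter line AREc32 (ARE-Fluc), seeded overnight in OPTI-MEM with 5% FBS; compound pin-transferred, 24 hr at 37 deg C, 5% CO2; luminescent read-out.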
Nrf2 inh: inhibitors of Nrf2 signaling; 360,000 compounds, 2.1% hits; Potency, µM (highest dose often 46 µM), without a hit: top-dose activity change, negative = inhibition, usual class: inhibitors; AID 504444; A549 ARE-Fluc reporter, luciferase luminescence, 18-24 h; further: on the % scale 0 is the no-effect control and ±100 the full control effect; nearly all actives have a fitted effect of over 60% in size
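Quantitative HTS in A549 cells stably bearing an antioxidant response element-firefly luciferase construct. Inhibition of Nrf2-driven transcription was scored by luminescence after 18-24 h of compound exposure at 37 °C.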
A549 tox: kills or reduces viability of A549 cells in Nrf2 counter-screen. Potency, µM (doses to about 46 µM), without a hit: at the top dose activity change, negative = cytotoxicity, most hits filed as inhibitors. AID 504648. A549 ARE-Fluc cells, CellTiter-Fluor viability, 18-24 h. 390,000 compounds, 0.16% hits; further: on the % scale 0 is the no-effect control and ±100 the full control effect
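A549 ARE_Fluc cells in 5% FBS OPTI-MEM were exposed to compounds in concentration-response for 18-24 h at 37 deg C. Viability was read by CellTiter-Fluor fluorescence (Ex 405/Em 525) after 30 min, before the luciferase read.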
ATXN2 expr inh: inhibitors of ATXN2 expression; Potency, µM (doses to about 57 µM), for the others: top-dose activity change, negative = inhibition, most hits filed as inhibitors; 360,000 compounds, 0.72% hits; HEK-293 ATXN2-luciferase reporter, luminescence, 24 h; further: on the % scale 0 is the no-effect control and ±100 the full control effect; nearly all actives have a fitted effect of over 55% in size
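qHTS (up to 57 uM final) was run with 24 h compound exposure of reporter cells at 37 °C. Each well was multiplexed: SteadyGlo luminescence measured ATXN2-luciferase expression after a fluorogenic Gly-Phe-AFC viability readout (25 uM final).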
ATXN viability: reduces viability in counter-screen for ATXN expression inhibitors; S2 cells (HEK-293 line with an ATXN2-luciferase reporter) viability, CellTiter-Fluor protease fluorescence, 24 h; Potency, µM (doses to about 56.7 µM), hits mostly cytotoxic; 400,000 compounds, 0.49% hits; further: nearly all actives have a fitted effect of over 40% in size
Active calls of the source: *; i = inactive; u = inconclusive; x = no result shown; [ ] = remark or other dose. The call rests on the fitted dose curve; in most records, active means well fitted curve in the direction sought with a large enough effect; inconclusive means small, poorly fitted or top-dose-only effect, or another doubt; inactive means no such curve, though single readings can be large; an effect the other way counts as inactive or inconclusive. Potency means the concentration at half of the fitted maximal effect.

SMILES	Nrf2 activator	Nrf2 inh	A549 tox	ATXN2 expr inh	ATXN viability
Cc1ccc(-c2cc(-c3ccc(C)cc3)[n+](-c3ccc(C(=O)[O-])cc3)c(-c3ccc(C)cc3)c2)cc1	0%	21%	3%	0%	i
COC(=O)[C@@H]1[C@@H](C(=O)OC)C2(c3ccccc3-c3ccccc32)N(c2ccc(Cl)cc2)N1C#N	-3%	u	u	7.1µM*	7.1µM*
C[C@]12CC[C@H](O)CC1=CC[C@H]1[C@H]3CCC(=O)[C@@]3(C)CC[C@@H]12	x	x	x	2%	x
COC(=O)C1=C(c2cc3ccccc3s2)C[C@@H]2CC[C@H]1N2C(=O)NC1CC1	0%	u	0%	-12%	i
CCCCCN1C(=O)c2cc(OC)ccc2[C@@]2(C(=O)OCC)Cc3cc(Cl)ccc3[C@@H]12	-4%	x	x	7.1µM*	8.9µM*
CCOC(=O)[C@]12Cc3cc(OC)ccc3[C@H]1N(CCC(=O)OC)C(=O)c1cc(OC)ccc12	-3%	x	x	u	x
COC1CC(C)C(OC)c2cc(O)cc(c2O)NC(=O)C(C)=CC=CC(C)C(OC(N)=O)C(C)=CC(C)C1OC (stereo not drawn)	u	u	u	3.8µM*	u
C#CCOCCOCCOCCNc1nc(N2CCN(C(=O)CCCCCCCCCCNC(=O)[C@H]([C@@H](C)CC)n3cc(CCCCN=C(N)N)nn3)CC2)nc(N2CCN(C(=O)CCCCCCCCCCNC(=O)[C@H](CO)n3cc(CCCCCN)nn3)CC2)n1	-3%	u	u	28µM*	16µM*
Cc1ccccc1N1C(=O)NC(=O)/C(=C\c2cc(Br)c(N3CCOCC3)o2)C1=O	6%	16µM*	23µM*	-23%	i
O=C(C[C@@H]1C[C@@H]2c3cc(NS(=O)(=O)c4ccc(F)cc4)ccc3O[C@@H]2[C@H](CO)O1)N1CCc2ccccc2C1	-1%	x	x	-6%	u
CN[C@@]1(c2ccccc2Cl)CCCCC1=O	x	x	x	x	i
Cc1c2ccncc2c(C)c2c1[nH]c1ccccc12	5%	7.3µM*	u	14µM*	u
CCC1(O)C(=O)OCc2c1cc1n(c2=O)Cc2cc3c(N)cccc3nc2-1 (stereo not drawn)	-2%	0.82µM*	u	u	u
Cc1c(NS(=O)(=O)c2ccccc2)ccc([N+](=O)[O-])c1Cl	4%	15µM*	u	u	u
Cc1ccc(-c2nnc(Nc3ccc(Br)cc3)c3ccccc23)cc1S(=O)(=O)NCc1nc2ccccc2[nH]1	11%	u	-14%	-26%	i
CC(C)C[C@H]1C(=O)N2CCC[C@H]2[C@]2(O)O[C@](NC(=O)C3C=C4c5cccc6[nH]c(Br)c(c56)C[C@H]4N(C)C3)(C(C)C)C(=O)N12 (stereo partly drawn)	8%	18µM*	u	-35%	i
C[n+]1c(-c2ccccc2)c2cc(N)ccc2c2ccc(N)cc21	-3%	1.8µM*	u	7.1µM*	16µM*
CCOC(=O)[C@]12Cc3c(cc(OC)c(OC)c3OC)[C@H]1N(C(C)C)C(=O)c1cc(OC)ccc12	-3%	x	x	18µM*	14µM*
CN1C2CCC(C)(C)C1CC(OC(=O)C(O)(c1cccs1)c1cccs1)C2 (stereo not drawn)	x	x	x	1%	i
CC(=O)Nc1ccc(CC(=O)N2CCN(Cc3ccccc3)CC2)cc1	4%	1%	0%	-2%	i
O=C1CCC[C@@H]2[C@H]3CCCN4CCC[C@@H](CN12)[C@@H]34	x	x	x	-1%	x
COC(=O)C1=C(c2ccc(Cl)c(C(F)(F)F)c2)C[C@@H]2CC[C@H]1N2C(=O)N1CCC(O)(c2ccc(Cl)cc2)CC1	0%	23µM*	u	u	u
Cc1ccc2oc(-c3ccc(Cl)cc3)c(O)c(=O)c2c1	4%	2%	-7%	u	u
Cn1nc(-c2ccc(OCC(=O)N3CCN(Cc4ccccc4)CC3)cc2)c2ccccc2c1=O	3%	18µM*	u	u	u
CCOC(=O)[C@]12Cc3cc(Cl)ccc3[C@H]1N(C)C(=O)c1ccccc12	7%	x	x	2%	i
SMILES	Nrf2 activator	Nrf2 inh	A549 tox	ATXN2 expr inh	ATXN viability
c1ccc2c(c1)[nH]c1cnccc12	-1%	-11%	-7%	-7%	i
CCOc1ccc(NC(=O)c2cc3c(C)nn(-c4ccccc4)c3s2)cc1	1%	u	-12%	2%	i
Oc1cc[c]([Hg][Cl])cc1	x	x	x	x	3.2µM*
Cc1ccc(OCC(=O)N2CCN(CCc3ccncc3)CC2)cc1	0%	u	4%	x	x
COC(=O)C1=C(c2ccc(-c3ccccc3)c(F)c2)C[C@@H]2CC[C@H]1N2C(=O)NCCO	-1%	-25%	0%	-22%	i
O=C1NC[C@H](CCCCN2C[C@@H](Cc3ccccc3)N(CCC3CCCCC3)C(=O)C2=O)N(CCC2CCCCC2)C1=O	-5%	x	x	14%	i
COc1ccc(Nc2nc(N)nc(CSc3nc4ccccc4s3)n2)cc1	-3%	21µM*	-6%	u	x
COc1ccc(-n2nnnc2C(c2cccc(OC)c2OC)N2CCC(n3c(=O)[nH]c4ccccc43)CC2)cc1 (stereo not drawn)	1%	x	x	-36%	u
COC(=O)C1=C(c2ccc(-c3ccccc3)c(F)c2)C[C@@H]2CC[C@H]1N2C(=O)NCc1ccco1	0%	15µM*	-19%	u	u
COC(=O)C1=C(c2ccc(-c3ccccc3)c(F)c2)C[C@@H]2CC[C@H]1N2C(=O)NCCOc1ccccc1Cl	0%	16µM*	-20%	u	u
COc1cccc(C(c2nnnn2-c2ccc3c(c2)OCCO3)N2CCC(n3c(=O)[nH]c4ccccc43)CC2)c1OC (stereo not drawn)	-1%	x	x	16µM*	i
COc1ccc2c3c1O[C@H]1[C@H](O)CC[C@H]4[C@@H](C2)N(C)CC[C@@]341	x	x	x	3%[116 µM]	i
COc1ccc(CCNc2nc3ccc(Cl)cc3n3cnnc23)cc1OC	1%	u	0%	x	x
CCCC1=Nc2cc(C(=O)NCCc3ccc(OC)cc3OC)ccc2Sc2ccccc21	0%	18µM*	7%	0%	i
Cc1ccc(Sc2ccc(N3CCCC(C(=O)Nc4ccc(Cl)cc4)C3)nn2)cc1 (stereo not drawn)	0%	u	-14%	-4%	i
O=c1[nH]c2ccccc2n1C1CCN(C(c2ccccc2OC(F)(F)F)c2nnnn2-c2ccc3c(c2)OCCO3)CC1 (stereo not drawn)	-3%	x	x	13µM*	x
